Values joined by “and” are separate entries in the source; they are usually repeats but may differ in a detail not shown here. Identical values can stand only once. Records with an inconclusive call do not appear. Where a call stands in place of a potency, no number is given. A structure can be active in one record and inactive in another. Active and inactive are the calls of the source. Unless noted, the call rests on the fitted dose curve; in most records, active means well fitted curve in the direction sought with a large enough effect in the repeat runs; inconclusive means weak or mixed curves; inactive means no such curve, though single readings can be large; an effect the other way counts as inactive or inconclusive.
Key:
[1] = A CellTox Green Cytotoxicity Assay to monitor cytotoxicity in HepG2 cells - 0 hour (AID 1224882); further: nearly all actives have a fitted effect of over 35% in size
How it was run: (§1)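 Fluorescent DNA-binding dye, 600 HepG2 cells/well, 5 h preincubation then compound in DMSO; same plates read at 0–40 h, 37 C.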

[2] = A CellTox Green Cytotoxicity Assay to monitor cytotoxicity in HepG2 cells - 32 hour (AID 1224883); further: nearly all actives have a fitted effect of over 50% in size; further: potency means the concentration at half of the fitted maximal effect
How it was run: as §1

[3] = A CellTox Green Cytotoxicity Assay to monitor cytotoxicity in HEK293 cells - 8 hour (AID 1224884); further: nearly all actives have a fitted effect of over 35% in size; further: potency means the concentration at half of the fitted maximal effect
How it was run: (§2)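 Homogeneous no-lysis format: HEK293 cell suspension mixed with CellTox Green reagent, seeded, incubated 5 h at 37 C/5% CO2, then dosed by pintool with compound in DMSO.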

[4] = qHTS RealTime-Glo MT Cell Viability Assay in HepG2 cells - 16 hour (AID 1224885); further: nearly all actives have a fitted effect of over 50% in size; further: potency means the concentration at half of the fitted maximal effect
How it was run: (§3)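 Cells + NanoLuc/prosubstrate dispensed (600 cells/well) → 5 h at 37 C/5% CO2 → compounds in DMSO transferred → 40 h incubation at 37 C, luminescence read at 0, 8, 16, 24, 32, 40 h.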

[5] = qHTS RealTime-Glo MT Cell Viability Assay in HEK293 cells - 24 hour (AID 1224886); further: nearly all actives have a fitted effect of over 50% in size; further: potency means the concentration at half of the fitted maximal effect
How it was run: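 Tox21 10K qHTS, HEK293, 600 cells/well, RealTime-Glo reagent co-dispensed with cells; 5 h preincubation, compound by pintool, 37 C, luminescence at 0–40 h.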

[6] = qHTS RealTime-Glo MT Cell Viability Assay in HEK293 cells - 8 hour (AID 1224887); further: nearly all actives have a fitted effect of over 50% in size; further: potency means the concentration at half of the fitted maximal effect
How it was run: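 Measured as luminescence from the same continuously cultured HEK293 wells at successive time points (0, 8, 16, 24, 32, 40 h) after compound addition. Reagent present from seeding; dosing at 5 h; incubation 37 C.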

[7] = qHTS RealTime-Glo MT Cell Viability Assay in HepG2 cells - 0 hour (AID 1224889); further: nearly all actives have a fitted effect of over 50% in size
How it was run: as §3

[8] = A CellTox Green Cytotoxicity Assay to monitor cytotoxicity in HepG2 cells - 8 hour (AID 1224890); further: nearly all actives have a fitted effect of over 45% in size; further: potency means the concentration at half of the fitted maximal effect
How it was run: as §1

[9] = qHTS assay to identify small molecule antagonists of the estrogen receptor alpha (ER-alpha) signaling pathway using the BG1 cell line in the presence of 0.1 nM 17-beta-estradiol - cell viability counter screen (AID 1259241); further: nearly all actives have a fitted effect of over 40% in size; further: potency means the concentration at half of the fitted maximal effect
How it was run: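 VM7Luc4E2, 4,000 cells/well, phenol red-free medium + 10% charcoal-stripped FBS; 24 hr plating; cpd + 0.1 nM E2 final, 22 hr 37C/5% CO2; CellTiter-Fluor 30 min, fluorescence.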

[10] = target: Estrogen receptor (Homo sapiens) (UniProt P03372); assay: qHTS assay to identify small molecule antagonists of the estrogen receptor alpha (ER-alpha) signaling pathway using the BG1 cell line in the presence of 0.1 nM 17-beta-estradiol (AID 1259244); further: nearly all actives have a fitted effect of over 50% in size; further: potency means the concentration at half of the fitted maximal effect
Estrogen receptor (Homo sapiens), sequence (P03372 whole entry, looked up): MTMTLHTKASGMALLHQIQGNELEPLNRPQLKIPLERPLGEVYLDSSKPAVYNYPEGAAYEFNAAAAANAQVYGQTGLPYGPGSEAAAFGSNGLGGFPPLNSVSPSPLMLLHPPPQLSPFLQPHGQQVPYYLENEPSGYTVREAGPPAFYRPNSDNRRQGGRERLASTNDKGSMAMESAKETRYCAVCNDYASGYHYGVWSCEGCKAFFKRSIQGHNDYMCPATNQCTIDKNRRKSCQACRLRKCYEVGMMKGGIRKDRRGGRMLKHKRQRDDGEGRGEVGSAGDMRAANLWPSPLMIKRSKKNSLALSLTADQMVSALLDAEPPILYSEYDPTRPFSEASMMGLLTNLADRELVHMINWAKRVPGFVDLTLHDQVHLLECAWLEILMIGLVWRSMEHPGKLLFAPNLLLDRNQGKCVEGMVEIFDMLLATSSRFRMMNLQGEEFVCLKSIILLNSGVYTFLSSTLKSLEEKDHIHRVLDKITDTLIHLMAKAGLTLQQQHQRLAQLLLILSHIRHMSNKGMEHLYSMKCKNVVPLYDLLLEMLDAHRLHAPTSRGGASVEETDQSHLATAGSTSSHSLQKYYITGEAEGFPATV
How it was run: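 Seeding of stripped-serum-adapted VM7Luc4E2 cells, 24 h attachment, compound transfer, then 0.1 nM final 17beta-estradiol; after 22 h incubation, ONE-Glo reagent and luminescence reading.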

[11] = qHTS assay to identify small molecule phospholipidosis (PLD) inducers (AID 1259344; active means well fitted curve in the direction sought with a large enough effect; an effect the other way counts as inactive or inconclusive)
How it was run: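 After 4 h attachment on collagen I, HepG2 cells were dosed with compound alongside LipidTOX Red, kept 24 h at 37 C, fixed, and imaged for lamellar phospholipid pits.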

[12] = qHTS assay to identify small molecule HDAC inhibitors (AID 1259364);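 further: wild-type HCT-116 cells with endogenous class I/II HDAC activity; top concentration of the series differs between compounds; nearly all actives have a fitted effect of over 45% in size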
How it was run: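 After a 2 hr compound incubation (37C, 5% CO2), HCT-116 cells seeded at 1,500/well the day before received HDAC-Glo reagent; signal read as luminescence after 30 min at room temperature.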

[13] = qHTS assay to identify small molecule agonists of the sonic hedgehog signaling (Shh) pathway (AID 1259368; calls by dose curve;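 further: NIH/3T3-derived 3T3Gli1-Luc cells carrying a stable Gli1-driven firefly luciferase reporter; series mostly up to about 92 µM; nearly all actives have a fitted effect of over 15% in size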)
How it was run: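 Stable NIH/3T3 Gli1-Luc reporter clone; 24 hr cpd exposure after a 4 hr settling period; luminescence endpoint.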

[14] = qHTS assay to identify small molecule antagonists of the sonic hedgehog signaling (Shh) pathway (AID 1259369; calls by dose curve; further: potency means the concentration at half of the fitted maximal effect; nearly all actives have a fitted effect of over 45% in size)
How it was run: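 Gli1 transcriptional reporter (firefly Luc) in NIH/3T3 background, conditioned-medium activated. 24hr exposure, luminescence endpoint.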

[15] = qHTS assay to identify small molecule antagonists of the androgen receptor (AR) signaling pathway using the MDA cell line in the presence of 0.5 nM R1881 - cell viability counter screen (AID 1259242); further: nearly all actives have a fitted effect of over 45% in size; further: potency means the concentration at half of the fitted maximal effect
How it was run: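 Human breast carcinoma MDA-kb2 cells, cultured without CO2, receive compounds alongside 0.5 nM (final) R1881 agonist. After 16 hr at 37C, viability is taken as live-cell protease signal.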

[16] = qHTS assay to identify small molecule agonists of the sonic hedgehog signaling (Shh) pathway - cell viability counter screen (AID 1259366); further: nearly all actives have a fitted effect of over 50% in size; further: potency means the concentration at half of the fitted maximal effect
How it was run: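 Cytotoxicity counter screen run in the same wells as the Shh reporter assay. NIH/3T3 cells carrying a Gli1 response element–driven luciferase were treated with DMSO-dissolved compounds for 24hr, and live-cell protease activity was measured with CellTiter-Fluor.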

[17] = qHTS assay to identify small molecule antagonists of the sonic hedgehog signaling (Shh) pathway - cell viability counter screen (AID 1259367); further: nearly all actives have a fitted effect of over 55% in size; further: potency means the concentration at half of the fitted maximal effect
How it was run: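 Conditioned medium drove Shh signaling in 3T3 Gli1-Luc cells exposed to compounds at 37C and 5% CO2. Viability was determined from CellTiter-Fluor fluorescence, with reagent incubated 1 hr after 23 hr of treatment.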

[18] = A CellTox Green Cytotoxicity Assay to monitor cytotoxicity in HEK293 cells - 16 hour (AID 1224888); further: nearly all actives have a fitted effect of over 35% in size; further: potency means the concentration at half of the fitted maximal effect
How it was run: as §2

[19] = qHTS assay to identify small molecule HDAC inhibitors - cell viability counter screen (AID 1259365)
How it was run: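 Luminescence from CellTiter-Glo, developed 30min at room temperature, reports viability of wild-type HCT-116 cells treated 2hr with compounds at 37 C and 5% CO2 after overnight plating.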

[20] = target: Androgen receptor (Homo sapiens) (UniProt P10275); assay: qHTS assay to identify small molecule antagonists of the androgen receptor (AR) signaling pathway using the MDA cell line in the presence of 0.5 nM R1881 (AID 1259243); further: nearly all actives have a fitted effect of over 50% in size
Androgen receptor (Homo sapiens), sequence (P10275 whole entry, looked up): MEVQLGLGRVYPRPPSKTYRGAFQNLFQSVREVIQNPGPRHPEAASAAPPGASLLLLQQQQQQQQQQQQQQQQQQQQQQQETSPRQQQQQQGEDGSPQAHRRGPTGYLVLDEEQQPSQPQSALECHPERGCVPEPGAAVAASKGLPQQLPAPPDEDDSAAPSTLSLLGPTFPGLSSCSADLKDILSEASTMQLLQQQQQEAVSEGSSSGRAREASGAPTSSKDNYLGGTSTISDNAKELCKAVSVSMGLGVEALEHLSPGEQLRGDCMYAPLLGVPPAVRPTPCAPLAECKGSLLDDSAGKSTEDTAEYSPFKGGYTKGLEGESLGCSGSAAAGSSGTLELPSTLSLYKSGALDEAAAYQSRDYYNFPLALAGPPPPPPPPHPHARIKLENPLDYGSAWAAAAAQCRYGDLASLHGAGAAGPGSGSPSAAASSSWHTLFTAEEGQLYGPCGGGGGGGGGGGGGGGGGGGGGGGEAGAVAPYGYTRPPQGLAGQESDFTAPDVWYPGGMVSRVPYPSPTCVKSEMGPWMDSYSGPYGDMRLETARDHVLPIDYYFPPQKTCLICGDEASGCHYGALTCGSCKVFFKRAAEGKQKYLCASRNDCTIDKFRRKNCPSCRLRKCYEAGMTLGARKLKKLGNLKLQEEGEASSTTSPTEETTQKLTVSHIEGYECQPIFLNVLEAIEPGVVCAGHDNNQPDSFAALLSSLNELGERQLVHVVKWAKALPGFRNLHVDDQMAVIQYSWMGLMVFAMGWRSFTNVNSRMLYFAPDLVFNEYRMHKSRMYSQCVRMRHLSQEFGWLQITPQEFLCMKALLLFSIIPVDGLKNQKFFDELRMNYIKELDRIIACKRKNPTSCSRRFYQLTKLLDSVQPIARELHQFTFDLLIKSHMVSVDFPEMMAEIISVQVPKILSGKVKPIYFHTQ
How it was run: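 Cells: MDA-kb2 (MMTV-luc). Stimulus: 0.5 nM R1881. Time: 16 hr, 37C, no CO2. Detection: ONE-Glo luminescence after 30 min at RT.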

CCCCCCCCCCCCCCCC[N+](C)(C)CCN(Cc1ccc(OC)cc1)c1ncccn1
Potency [1]: inactive
Potency [2]: 6.74 µM (active)
Potency [3]: 19 µM (active)
Potency [4]: 8.49 µM (active)
Potency [5]: 1.07 µM (active)
Potency [6]: 2.13 µM (active)
Potency [7]: inactive
Potency [8]: 19 µM (active)
Potency [9]: inactive
Potency [10]: inactive
Potency [11]: inactive
Potency [12]: inactive
Potency [13]: inactive
Potency [14]: 2.66 µM (active)

C=CC(=O)OCC(CO)(COC(=O)C=C)COC(=O)C=C
Potency [1]: inactive
Potency [2]: 9.81 µM (active)
Potency [3]: inactive
Potency [4]: 13.9 µM (active) and 11 µM (active)
Potency [5]: 4.91 µM (active)
Potency [6]: 6.19 µM (active) and inactive
Potency [8]: inactive
Potency [9]: 15.4 µM (active) and 48.6 µM (active)
Potency [15]: 10.9 µM (active) and 27.3 µM (active)
Potency [10]: 13.7 µM (active)
Potency [12]: inactive
Potency [16]: 4.34 µM (active) and 10.9 µM (active)
Potency [17]: 3.87 µM (active) and 8.63 µM (active)

N=C1N=C(N)c2cc3ccccc3cc21
Potency [1]: inactive
Potency [2]: 33.4 µM (active)
Potency [3]: 54.9 µM (active)
Potency [4]: 38.9 µM (active)
Potency [5]: 24.5 µM (active)
Potency [6]: 43.6 µM (active)
Potency [18]: 54.9 µM (active)
Potency [7]: inactive
Potency [11]: inactive
Potency [12]: inactive
Potency [19]: inactive
Potency [16]: 27.3 µM (active)
Potency [17]: 24.3 µM (active)
Potency [14]: 0.969 µM (active)

Cc1c(C)c2c(c(C)c1O)CCC(C)(COc1ccc(CC3SC(=O)NC3=O)cc1)O2 (configuration not stated)
Potency [1]: inactive
Potency [2]: inactive
Potency [3]: inactive
Potency [4]: inactive
Potency [5]: 43.6 µM (active)
Potency [18]: inactive
Potency [7]: inactive
Potency [8]: inactive
Potency [9]: inactive
Potency [15]: inactive
Potency [12]: inactive
Potency [16]: inactive
Potency [17]: inactive
Potency [13]: inactive
Potency [14]: 54.5 µM (active)

O=C(OCC1CO1)C1CCCCC1C(=O)OCC1CO1 (configuration not stated)
Potency [1]: inactive
Potency [2]: inactive
Potency [3]: inactive
Potency [4]: inactive
Potency [5]: inactive
Potency [6]: inactive
Potency [18]: inactive
Potency [8]: inactive
Potency [15]: inactive
Potency [20]: inactive
Potency [12]: inactive
Potency [19]: inactive
Potency [16]: 13.7 µM (active)
Potency [17]: 13.7 µM (active)

NC(=O)NS(=O)(=O)c1ccc(N)cc1
Potency [1]: inactive
Potency [2]: inactive
Potency [3]: inactive
Potency [4]: inactive
Potency [5]: inactive
Potency [6]: inactive
Potency [7]: inactive
Potency [8]: inactive
Potency [9]: inactive
Potency [15]: inactive
Potency [10]: inactive
Potency [11]: inactive
Potency [12]: inactive
Potency [19]: inactive
Potency [16]: inactive
Potency [17]: inactive
Potency [13]: inactive

O=CC=C(c1ccccc1)c1ccccc1
Potency [1]: inactive
Potency [2]: inactive
Potency [3]: inactive
Potency [4]: inactive
Potency [5]: 17.5 µM (active)
Potency [18]: inactive
Potency [7]: inactive
Potency [8]: inactive
Potency [9]: inactive
Potency [15]: inactive
Potency [10]: 69.1 µM (active)
Potency [12]: inactive
Potency [19]: inactive
Potency [16]: 49 µM (active)
Potency [13]: inactive

— PubChem BioAssay (Tox21)
